# Measured values from the supplement of paper PMC4466236.
# In all, about 33,000 sequences were measured (“E-score (dimensionless, -0.5 to 0.5)”: median about -0.058, highest 2% from about 0.35 on). What follows is part of a selection rich in the highest values, with near analogues and random picks from the rest.
# Test system: MvaT
# Assay: PBM 8-mer E-score (mean of HK and ME arrays) (E-score (dimensionless, -0.5 to 0.5)); higher = stronger relative binding preference
# Description: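 Protein binding microarray: GST-tagged full-length MvaT (P. aeruginosa PAO1) bound to two universal double-stranded 60-mer arrays (ME and HK), each with a constant 25-mer primer and a variable 35-mer region covering all 8-mers. The 8-mer E-score (rank-based, range -0.5 to 0.5, >0.45 = specific binding) is the mean of the two arrays.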
row,Sequence,PBM 8-mer E-score
1,GAAAACAC,0.0574
2,AGATATCA,0.194
3,AACTAATG,0.312
4,TACTTAAA,0.302
5,AAAAATAG,0.0973
6,CCCGGGCG,-0.302
7,AGTATGTG,0.209
8,ATTATGTG,0.261
9,CCAAACAC,0.111
10,GAGTAATA,0.287
11,AGGTTCCG,-0.212
12,AAGTTAAG,0.243
13,TAATAAGA,0.375
14,TAATACCA,0.336
15,AAAATACT,0.272
16,AATTATCT,0.296
17,AGAATATG,0.277
18,CTACGATC,0.0594
19,AGTTACTG,0.282
20,CTATTTGC,0.148
21,AAAAAGTT,0.357
22,TGATAACA,0.16
23,GAAAGTGA,0.135
24,ATATAGTC,0.361
25,ACATAATA,0.401
26,GATATGAA,0.156

row,Sequence,PBM 8-mer E-score
1,CGACTCAA,-0.0083
2,AGTCCAGA,-0.101
3,ATATGCCA,0.181
4,AATTATAT,0.461
5,ACGTATAC,0.136
6,ATTATATC,0.444
7,CATAATGG,0.178
8,GTTTATTA,0.407
9,AAAAAGTA,0.154
10,GGTTATAA,0.344
11,CACGCCAG,-0.233
12,AGTAAAAT,0.308
13,GACTTTAA,0.262
14,TATAAAGA,0.327
15,ATATATAC,0.464
16,ACAATAAT,0.401
17,AACTTAAA,0.352
18,AACTCTTA,0.21
19,CGGCACAC,-0.0132
20,AGATTAAG,0.175
21,ATGATCAC,-0.0926
22,CCTGGTAA,-0.0325
23,AAGAATTA,0.295
24,AGACGCGA,0.0502
25,TATAAAAA,0.371
26,CATAAGGA,-0.0113

row,Sequence,PBM 8-mer E-score
1,GAAGCATA,0.00764
2,AAAACGAC,0.0691
3,AAAAGTGC,0.142
4,AAGTTTAT,0.358
5,AGTAATAG,0.213
6,CATATCAC,0.15
7,AAGATATA,0.419
8,CTATATAG,0.388
9,CGGTACCG,-0.0831
10,CGTTATTC,0.24
11,GGGTGCGA,-0.091
12,AATGTTTG,0.212
13,GAAATAAA,0.405
14,AGTTAATC,0.169
15,AACGCTGC,0.0312
16,ACCATTAT,0.332
17,AAATAGTG,0.136
18,ACAGATGA,-0.0583
19,ATATGTTA,0.423
20,AGCGCGAT,-0.196
21,AATTTAAC,0.31
22,AACGGGCA,-0.142
23,AGGCATCG,-0.134
24,AATAATAG,0.402
25,GGTTTAAA,0.31
26,GTAAATAC,0.228

row,Sequence,PBM 8-mer E-score
1,CTGAATAA,0.226
2,GAATGGCA,-0.00364
3,GTATTAAA,0.313
4,CGTTATTA,0.364
5,CTTATTAA,0.362
6,TAAATAGA,0.291
7,TGCTATAA,0.285
8,AAAATATC,0.314
9,GATTAATA,0.446
10,GAAATGTA,0.259
11,AATTAAGG,0.37
12,GAAAATAC,0.134
13,AAAAATTG,0.117
14,ACACAACG,-0.0104
15,ACGACTAG,-0.185
16,AACAAGTA,0.343
17,AAAGTATC,0.211
18,AATAAATA,0.434
19,AACGTTTG,0.0612
20,ACTTTTTG,0.122
21,ATTACTCG,0.169
22,CCTCACCC,-0.165
23,AGCTTGCG,-0.227
24,CATTTTTA,0.242
25,CGGTTTCC,-0.194
26,ATATTTAA,0.462

row,Sequence,PBM 8-mer E-score
1,GTGTTACA,0.244
2,AGTTTATC,0.144
3,AAGATAAT,0.287
4,CTGCCACC,-0.166
5,CACTTATA,0.326
6,AAAACATA,0.354
7,GGTCCTCA,-0.193
8,GATATTCA,0.0985
9,TAGTGAGA,0.0304
10,CTATAGAA,0.103
11,CTGCAGCC,-0.148
12,ACTTATCA,0.196
13,GCATATGA,0.176
14,ACTTGCAA,0.123
15,TCCTTCCA,-0.27
16,CTAATTGA,0.11
17,CTCCTAAA,-0.112
18,CATAAGTA,0.315
19,CGTAATCA,0.0215
20,ATTCTTGC,0.0322
21,ATGTATAC,0.332
22,ACTTGGAC,0.0426
23,CAACACTA,0.11
24,GTTATTAA,0.383
25,ACTATTTG,0.258
26,AATCATAA,0.306

row,Sequence,PBM 8-mer E-score
1,GTTTATAA,0.383
2,CCTACCAG,-0.279
3,CTATAAGA,0.188
4,AGATAACG,0.0641
5,GATTGTTA,0.204
6,AATACGGG,-0.0239
7,GACCATAA,-0.0261
8,CTAAAAAG,0.00374
9,GTTTCGCA,-0.0431
10,AATACAAC,0.316
11,CTAATAAG,0.213
12,ACAATTTG,0.187
13,GATTATTA,0.391
14,ACTTATTA,0.416
15,CGATATTA,0.331
16,AATTAACC,0.262
17,CCAATACA,0.142
18,AGTTTTAA,0.259
19,AGGCAGAA,-0.226
20,CTAAATAG,0.102
21,GGAATATA,0.329
22,CACTTGTA,0.139
23,TAACCTTA,0.0355
24,AGACCAAG,-0.0618
25,CTATTAGA,0.208
26,AACAAGAT,0.164

row,Sequence,PBM 8-mer E-score
1,GAACGGGA,-0.0641
2,ATATATGG,0.42
3,AGTATAAA,0.381
4,AGTTATAC,0.393
5,ACAGGGCT,-0.196
6,GAATTAAC,0.256
7,AGGGATGC,-0.182
8,AAAAATTA,0.275
9,AAAGTTTA,0.353
10,AAACAACA,0.214
11,TGATTTAA,0.347
12,GCCCGACC,-0.267
13,ATGTTGGA,0.125
14,TATATTCA,0.373
15,GCTAATGA,-0.138
16,ATTTTATC,0.202
17,AGGCTGAT,-0.0817
18,GACATAGA,0.0048
19,AATATTGG,0.278
20,CGGAAAAG,0.00958
21,CATAATAA,0.334
22,CCCTACAC,-0.212
